Test [1] relates to XIP peptide (Xip251-270) binding. As to the kind of experiment: XIP fragment 251-270 binding compounds – biochemical, small-molecule microarray, fluorescence 635/667 nm, 0.1 µg/mL protein, primary screen (AID 1182). The following applies: fluorescent protein binding, 635 nm, higher = more signal, called active from +8 up or from −8 down.
The subject of test [2] is XIP peptide (Xip251-270). Description: compounds binding XIP fragment 251-270 – biochemical, small-molecule microarray, fluorescence 635/667 nm, 0.5 µg/mL protein, primary screen (AID 1183). The following applies: fluorescence 635 nm, higher = more signal.
The nature of test [3]: blood-stage malaria parasite viability loss – strain 3D7, DAPI fluorescence, 100 nL, primary screen (AID 1184).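 Further: parasites grown inside human red blood cells in medium with human serum.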 The settings on record: P. falciparum 3D7 growth, 3 d, higher = more signal.
Test [4] has as its target Homeobox protein Hox-A13 (Mus musculus) (UniProt Q62424). As to the kind of experiment: disruptors of Hoxa13 oligonucleotide interaction – biochemical, fluorescence polarization, labeled oligonucleotide, primary screen (AID 1185). The settings on record: Hoxa13:DNA binding, 15 min, higher = more signal, called active from +8 up or from −8 down.
Test [5] is described as follows: blockers of DNA damage checkpoint Chk1 activation – imaging, HeLa, hydroxyurea, phospho-Chk1 antibody, percent positive cells, primary screen (AID 1186). The following applies: hydroxyurea-induced phospho-Chk1 immunofluorescence imaging, higher = more signal.
The nature of test [6]: blockers of DNA damage checkpoint Chk1 activation – imaging, HeLa, hydroxyurea, phospho-Chk1 nuclear intensity, primary screen (AID 1187). The following applies: hydroxyurea-induced phospho-Chk1 immunofluorescence imaging, higher = more signal.

Calls of active or inactive are those of the source. Unless noted, how the calls were made is not given here.

Sequence of Homeobox protein Hox-A13 (Mus musculus) (Q62424 whole entry, looked up): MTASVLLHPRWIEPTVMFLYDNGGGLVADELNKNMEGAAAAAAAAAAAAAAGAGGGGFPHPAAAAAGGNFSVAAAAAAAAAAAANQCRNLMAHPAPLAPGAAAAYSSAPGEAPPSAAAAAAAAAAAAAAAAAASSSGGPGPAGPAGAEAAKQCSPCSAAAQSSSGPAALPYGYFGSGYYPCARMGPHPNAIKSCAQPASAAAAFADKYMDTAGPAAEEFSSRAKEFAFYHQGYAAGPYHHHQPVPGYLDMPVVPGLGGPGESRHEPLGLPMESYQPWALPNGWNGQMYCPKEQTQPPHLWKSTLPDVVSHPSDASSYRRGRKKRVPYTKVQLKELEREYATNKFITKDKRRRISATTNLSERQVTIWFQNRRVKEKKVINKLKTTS

With `O=C1C2C=CC(C(O)C3CC=CCC3)N(Nc3ccc([N+](=O)[O-])cc3)C2C(=O)N1c1ccccc1` (stereo not given), the composite z-score in test [1] was 0.524 (inactive); in test [2], 0.545. Besides, the z-score in test [3] is -0.627; in test [4] it was -3.86 (inactive); in test [5], 0.691 (inactive); in test [6] it was -0.101 (inactive).

Take `O=C1NC(=O)C2C1C=CC(C(O)C(c1ccccc1)c1ccccc1)N2Nc1ccccn1` (stereo not given): the composite z-score in test [1] was 0.21 (inactive); in test [2], 0.797. For the same molecule, the z-score in test [3] is -0.315; in test [4] it was -5.58 (inactive); in test [5] it was -0.12 (inactive); in test [6], -0.319 (inactive).

Consider `O=C1O[C@H](c2ccccc2)[C@H](c2ccccc2)N2[C@H]1[C@@H](C(=O)N1CCN(c3ncccn3)CC1)[C@]1(C(=O)Nc3ccc(C#CC4(O)CCCCCC4)cc31)[C@H]2c1ccc(O)cc1`, for which the composite z-score in test [1] was 1.48 (inactive); in test [2], 0.817. Moreover, the z-score is -0.797 in test [3], -1.28 (inactive) in test [4], -0.168 (inactive) in test [5] and -0.101 (inactive) in test [6].

For the molecule `COC(=O)[C@@]1(Cc2ccccc2)[C@H]2c3cc(C(=O)N(C)C)n(Cc4ccc(Cl)c(C(F)(F)F)c4)c3C[C@H]2CN1C(=O)c1ccccc1`, the composite z-score was 0 (inactive) in test [1] and 0.485 in test [2]. The z-score is -1.47 in test [3], -2.73 (inactive) in test [4], 0.435 (inactive) in test [5] and 0.444 (inactive) in test [6].

As for `COCCOC(=O)N1C(=O)[C@@]2(c3cc(C#CCCO)ccc31)[C@H](C(=O)N1CCN(c3ncccn3)CC1)[C@H]1C(=O)O[C@H](c3ccccc3)[C@H](c3ccccc3)N1[C@@H]2c1ccc(OCCO)cc1`, the composite z-score in test [1] was 0.472 (inactive); in test [2] it was 0.838. For the same molecule, the z-score is -2.04 in test [3], 0.211 (inactive) in test [4], -0.0621 (inactive) in test [5] and -0.0646 (inactive) in test [6].

For the molecule `COCCOC(=O)N1C(=O)[C@@]2(c3cc(C#CC4=CCCCC4)ccc31)[C@H](c1ccc(O)cc1)N1[C@H](c3ccccc3)[C@H](c3ccccc3)OC(=O)[C@H]1[C@@H]2C(=O)N1CCc2cc(OC)c(OC)cc2C1`, the composite z-score in test [1] was 2.12 (inactive); in test [2], 0.556. In addition, the z-score in test [3] is -2.06; in test [4], 0.0698 (inactive); in test [5], 0.301 (inactive); in test [6], 0.404 (inactive).

As to `CN(C)CCCC[C@@H]1NC(=O)[C@H]2C[C@@H](C(=O)NCCCCCCNC(=O)CS)[C@@H](c3cccc(OCCO)c3)N2C1=O`, the composite z-score in test [1] is 0.305 (inactive); in test [2] it was 0.603. The z-score is 0.162 in test [3], -1.91 (inactive) in test [4], 0.542 (inactive) in test [5] and 0.68 (inactive) in test [6].

In the case of `O=C(N1CCOCC1)[C@]1(CCS(=O)(=O)c2ccccc2)N=C(c2ccc(OCCCO)cc2)O[C@@H]1c1ccccc1`, the figures for the composite z-score in test [1] and in test [2] were 1.24 (inactive) and 0.717, respectively. Also, the z-score in test [3] was -2.21; in test [4], -4.54 (inactive); in test [5] it was -0.141 (inactive); in test [6] it was 0.0352 (inactive).

In the case of `CC(C)(C)OC(=O)N1[C@@H](C=C(Br)Br)COC1(C)C`, the composite z-score in test [1] is 5.39 (inactive); in test [2], -0.0146. The z-score in test [3] is 0.438; in test [4] it was -0.337 (inactive); in test [5] it was -0.35 (inactive); in test [6], -0.129 (inactive).

Regarding `CCOC(=O)C[C@H]1[C@H](OC(=O)c2ccc(-c3ccccc3)cc2)[C@@H](NC(=O)C2CCCCC2)c2cc(OCCCO)ccc2N1C(=O)Cc1ccc(OC)cc1`, the results for the composite z-score in test [1] and in test [2] were -0.344 (inactive) and -0.355, respectively. For the same molecule, the z-score in test [3] was -0.0911; in test [4] it was -2.2 (inactive); in test [5] it was -0.0566 (inactive); in test [6], 0.295 (inactive).

For the molecule `COCCCNC(=O)[C@@]1(c2ccc([N+](=O)[O-])cc2)CC(=O)N(C2CCCCC2)[C@@H]1c1ccc(CO)cc1I`, the composite z-score is 0.266 (inactive) in test [1] and 0.728 in test [2]. Moreover, the z-score in test [3] was -0.768; in test [4], -4.5 (inactive); in test [5], 0.237 (inactive); in test [6], 0.36 (inactive).

Take `O=C/C=C/c1ccc(-c2ccccc2)cc1`: the composite z-score is -1.46 (inactive) in test [1] and -0.548 in test [2]. The z-score was 0.886 in test [3], -1.34 (inactive) in test [4], 0.236 (inactive) in test [5] and 0.792 (inactive) in test [6].

`CS(=O)(=O)CCOC(=O)C1=CC(CCCO)=CC(C2CC2)N(Cc2sc3ccccc3c2Cl)C=C1C(=O)OCCS(C)(=O)=O` (stereo not given): the composite z-score is 1.05 (inactive) in test [1] and 0.257 in test [2]. Further, the z-score in test [3] was -3.02; in test [4] it was -4.7 (inactive); in test [5], -0.207 (inactive); in test [6], -0.0474 (inactive).

As to `C[C@]1(C(=O)NCC(F)(F)F)c2ccccc2C(=O)N(Cc2cc(C(F)(F)F)cc(C(F)(F)F)c2)[C@H]1c1ccc(CO)cc1`, the composite z-score is 0.0939 (inactive) in test [1] and 0.21 in test [2]. Also, the z-score in test [3] was 0.528; in test [4] it was -3.48 (inactive); in test [5], -0.496 (inactive); in test [6] it was -0.308 (inactive).

Take `CO[C@H]1O[C@H](CO)[C@@H](OC(=O)Nc2cccc(F)c2)[C@H](OC(=O)c2cc3ccccc3[nH]2)[C@H]1OC(=O)c1cc2ccccc2[nH]1`: the composite z-score is -0.194 (inactive) in test [1] and -0.141 in test [2]. Besides, the z-score in test [3] is -0.194; in test [4], -0.266 (inactive); in test [5], -0.313 (inactive); in test [6] it was -0.455 (inactive).

The values above are taken from PubChem BioAssay.
